Source: PubChem
SW480 rerep: inducers of DNA re-replication in SW480 colon cancer cells. SW480 DNA re-replication, Hoechst DNA content imaging, 48 h. hit rate 1.8% among 340,000. AID 624297. Potency, µM (doses to about 46.1 µM), inactives show top-dose re-replication activation, most hits filed as activators; further: % of control where 0% means no effect; nearly all actives have a fitted effect of over 55% in size
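Per well, 250 cells were exposed to pinned compound for 48 hr. Nuclear DNA was visualised with Hoechst (40 min, 37 C) and total object intensity recorded by fluorescence scanning.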
MCF10A rerep: DNA re-replication induction in MCF 10a cells; Potency, µM (doses to about 46.1 µM), for the others: at the highest dose activity, positive = re-replication, most hits filed as activators; hit rate 2.9% among 350,000; MCF 10A DNA re-replication, Hoechst nuclear intensity, 48 h; further: % of control where 0% means no effect; nearly all actives have a fitted effect of over 50% in size
HT1080-NT tox: kills 2HG-producing HT-1080-NT fibrosarcoma cells; hit rate 1.6% among 360,000; AID 686970; HT-1080-NT fibrosarcoma viability, CellTiter-Glo ATP luminescence, 48 h; Potency, µM (doses to about 46.1 µM), inactives show at the top dose activity, negative = less viability, most hits filed as cytotoxic;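 further: NT is the 2HG producing partner of a matched IDH1 knockdown line; 0% = DMSO-treated cells and -100% = media-only wells without cells; nearly all actives have a fitted effect of over 55% in size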
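750 cells/well, RPMI + 5% FBS; 2 h settle, compound pin-transfer, 48 h at 37 degrees C. CellTiter-Glo 10 min RT, luminescence. Normalized to DMSO and media-only wells.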
HT1080 IDH1KD tx: toxicity to HT-1080 IDH1 knockdown cells (counter line); HT-1080 IDH1 knockdown viability, ATP luminescence, 48 h; Potency, µM (series often up to 46.1 µM), for the others: top-dose activity, negative = toxicity, hits mostly cytotoxic; hit rate 2% among 360,000; AID 686971;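 further: 0% = DMSO wells and -100% = cell-free medium wells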
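In this qHTS, HT-1080 cells depleted of IDH1 are exposed for 48 h at 37 °C to compound titrations. Toxicity is scored from CellTiter-Glo luminescence, with DMSO as full viability and medium alone as none.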
KB-V1 MDR tox: KB-V1 MDR subline cytotoxicity | KB-V1 MDR cells viability, CellTiter-Glo, 72 h | Potency, µM (doses to about 46.1 µM), usual class: cytotoxic | hit rate 3.4% among 400,000 | AID 1347076; further: on the % scale 0 is the no-effect control and ±100 the full control effect; nearly all actives have a fitted effect of over 60% in size
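KB-V1, DMEM (no phenol red) + 10% FBS; cpd pin-transferred, titration series; 72 h, 37 degrees C; CellTiter-Glo, luminescence. Data normalized, curve-fit.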
KB-3-1 cytotox: KB-3-1 parental cell cytotoxicity | hit rate 1.4% among 400,000 | Potency, µM (titrated, usually from 46.1 µM), usual class: cytotoxic | KB-3-1 viability, CellTiter-Glo ATP luminescence, 72 h; further: on the % scale 0 is the no-effect control and ±100 the full control effect; nearly all actives have a fitted effect of over 60% in size
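Cells are dispensed, compounds pinned in, plates held at 37 °C for 72 h, then CellTiter-Glo is added and luminescence read after 10 minutes. Cell line: parental KB-3-1 in phenol-red-free DMEM, 10% FBS.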
* hit, by the source's call; [ ] = dose if it differs, or a comment. An excerpt weighted towards active compounds, which were near 8% of everything screened. The call rests on the fitted dose curve; in most records, active means well fitted curve in the direction sought with a large enough effect; inconclusive means small, poorly fitted or top-dose-only effect, or another doubt; inactive means no such curve, though single readings can be large; an effect the other way counts as inactive or inconclusive. Potency means the concentration at half of the fitted maximal effect.

Screening C=CCn1c(-c2ccccc2)c[nH]c1=S returned SW480 rerep inconclusive, MCF10A rerep 20%, HT1080-NT tox -3%, HT1080 IDH1KD tx -2%, KB-V1 MDR tox inconclusive and KB-3-1 cytotox inconclusive.
`O=C(NCc1ccncc1)c1cccc(S(=O)(=O)NCc2ccccc2)c1` gave SW480 rerep -9%, MCF10A rerep -4%, HT1080-NT tox 1%, HT1080 IDH1KD tx 7%, KB-V1 MDR tox inconclusive and KB-3-1 cytotox inactive.
`CC(=O)N=c1c(C#N)cc2c(=O)n3cccc(C)c3nc2n1Cc1ccco1` gave SW480 rerep 0.58µM*, MCF10A rerep inconclusive, HT1080-NT tox -4%, HT1080 IDH1KD tx 5%, KB-V1 MDR tox inconclusive and KB-3-1 cytotox inactive.
Screening Cc1ccc(S(=O)(=O)N2CCCOC2CNC(=O)C(=O)NC2CCCC2)cc1 (stereo not given) returned SW480 rerep 17%, MCF10A rerep -41%, HT1080-NT tox 26% and HT1080 IDH1KD tx 7%.
Screening O=C(Nc1ccccc1C(F)(F)F)C1CCN(S(=O)(=O)Cc2ccccc2)CC1 returned KB-V1 MDR tox inactive and KB-3-1 cytotox inactive.
`COc1nc(N)nc(NC(=O)c2cccs2)c1N=O` gave SW480 rerep 5.2µM*, MCF10A rerep 21µM*, HT1080-NT tox 16µM*, HT1080 IDH1KD tx 18µM*, KB-V1 MDR tox inactive and KB-3-1 cytotox inactive.
c1cc(CN2CCCCC2)cc(OCCCNc2nc3ccccc3s2)c1 was read as SW480 rerep inconclusive, MCF10A rerep inconclusive, HT1080-NT tox inconclusive, HT1080 IDH1KD tx inconclusive, KB-V1 MDR tox inconclusive and KB-3-1 cytotox inactive.
`COc1ccc(N2C(=O)CSC23C(=O)N(Cc2ccc(C)cc2)c2ccccc23)cc1Cl` (stereo not given) gave KB-V1 MDR tox 18µM* and KB-3-1 cytotox inconclusive.
C=C1CCC(O)C/C1=C/C=C1\CCC[C@]2(C)[C@@H]([C@H](C)/C=C/[C@H](C)C(C)C)CC[C@@H]12 (stereo not given in full) was read as SW480 rerep 8% and MCF10A rerep inconclusive.
`CCN(CC)S(=O)(=O)c1ccc(N2C(=O)CC2(/C=C/c2ccccc2)C(=O)NC2CCCC2)cc1` (stereo not given) gave SW480 rerep inconclusive, MCF10A rerep inconclusive, HT1080-NT tox 0%, HT1080 IDH1KD tx -8%, KB-V1 MDR tox 2.6µM* and KB-3-1 cytotox inactive.
N#C/C(=C(/O)COC(=O)c1ccc(O)cc1)c1nc2ccccc2[nH]1 was read as SW480 rerep 7%, MCF10A rerep 6%, HT1080-NT tox -12%, HT1080 IDH1KD tx -16%, KB-V1 MDR tox inactive and KB-3-1 cytotox inactive.
Cc1ccc(CSc2ccc3nnc(-c4ccccn4)n3n2)cc1 was read as SW480 rerep 1%, MCF10A rerep 0%, HT1080-NT tox 8%, HT1080 IDH1KD tx -23%, KB-V1 MDR tox inconclusive and KB-3-1 cytotox inactive.
Screening Cc1nn(C(C)C)c(C)c1CN1CCC(C(=O)Nc2cccc(-c3cccc(F)c3)c2)CC1 returned SW480 rerep 100%, MCF10A rerep inconclusive, HT1080-NT tox 15µM*, HT1080 IDH1KD tx 21µM*, KB-V1 MDR tox inconclusive and KB-3-1 cytotox inconclusive.
CN(C)c1cc(N2CCOCC2)nc(C#N)n1 was read as HT1080-NT tox 4% and HT1080 IDH1KD tx 8%.
CN1C2=CC=CC=CC2=[N+](C)C12C([N+](=O)[O-])=CC(=[N+]([O-])[O-])C=C2[N+](=O)[O-] (stereo not given) was read as SW480 rerep 0.65µM*, MCF10A rerep inconclusive, HT1080-NT tox inconclusive, HT1080 IDH1KD tx 2.1µM*, KB-V1 MDR tox inactive and KB-3-1 cytotox inactive.
NC1=NC(=Nc2ccc(Br)cc2)c2ccccc21 was read as SW480 rerep -2%, MCF10A rerep inconclusive, HT1080-NT tox 23µM*, HT1080 IDH1KD tx 13µM*, KB-V1 MDR tox inactive and KB-3-1 cytotox inconclusive.
For CCC(=O)N1CCc2cc(S(=O)(=O)CCC(=O)N3CCN(c4cc(C)ccc4C)CC3)ccc21 the results were KB-V1 MDR tox inactive and KB-3-1 cytotox inactive.
Screening Cc1ccccc1NC(=O)c1cc(N)ccc1N1CCCCC1 returned SW480 rerep -1%, MCF10A rerep 2%, HT1080-NT tox -6%, HT1080 IDH1KD tx -18%, KB-V1 MDR tox 15µM* and KB-3-1 cytotox inactive.
`O=C(CSc1nc2ccccc2s1)N1N=C(c2cccs2)CC1c1ccc(F)cc1` (stereo not given) gave SW480 rerep 0%, MCF10A rerep 16µM*, HT1080-NT tox -1%, HT1080 IDH1KD tx -5%, KB-V1 MDR tox inconclusive and KB-3-1 cytotox inactive.
`Cc1cc(C(=O)CN2c3cccc4cccc(c34)S2(=O)=O)c(C)n1C` gave SW480 rerep 3.3µM*, MCF10A rerep 3.7µM*, HT1080-NT tox -30%[9.24 µM], HT1080 IDH1KD tx 15µM*, KB-V1 MDR tox inactive and KB-3-1 cytotox inconclusive.
`O.O.O.O.O.O.O.O=S(=O)([O-])[O-].[Co+2]` gave SW480 rerep 5% and MCF10A rerep 7%.
For Cc1cc(C)cc(NS(=O)(=O)c2cnc(Cl)c(Cl)c2)c1 the results were SW480 rerep 0%, MCF10A rerep inconclusive, HT1080-NT tox inconclusive, HT1080 IDH1KD tx inconclusive, KB-V1 MDR tox inactive and KB-3-1 cytotox inactive.
For C=CCCc1ccc(C#N)c(SCc2c(C(=O)OCC)c3cc(OC(C)=O)c(Br)cc3n2C)n1 the results were SW480 rerep inconclusive, MCF10A rerep 20%, HT1080-NT tox inconclusive, HT1080 IDH1KD tx -13%, KB-V1 MDR tox 2.6µM* and KB-3-1 cytotox inconclusive.
Cc1cccc(NC(=O)c2nc[nH]c2C(=O)N[C@@H](C)c2ccccc2)c1 was read as SW480 rerep 0%, MCF10A rerep inconclusive, HT1080-NT tox inconclusive, HT1080 IDH1KD tx 15µM*, KB-V1 MDR tox inactive and KB-3-1 cytotox inactive.
Screening Cc1cc(-c2cc(-c3ccccc3)on2)nc(NCC2CC2)n1 returned SW480 rerep 1%, MCF10A rerep 18µM*, HT1080-NT tox 12%, HT1080 IDH1KD tx 5%, KB-V1 MDR tox inconclusive and KB-3-1 cytotox inactive.
